The experiment relates to LEGO organoid PT (PTEN-/-; TP53-/-). Kind of experiment: bioluminescence (viable cell) signal fold change after vs before treatment, normalised to DMSO (ratio); higher = more tumour cell growth / less inhibition. Particulars: 10 µM; treatment time 6 days. The protocol:
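Luc2-labelled iPSC-derived glioblastoma-like organoids (LEGOs, genotypes PT = PTEN-/-;TP53-/-, PTCC = plus CDKN2A/B-/-, PTN = plus NF1-/-) were treated with 10 uM drug for 6 days (applied every other day) at 37 C. Bioluminescence imaging was done before treatment and 2 days after the last dose. BLI signals were normalised to the DMSO control on the same day and then to the pre-treatment signal (N=3).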
In the case of `CCC1(c2ccc(N)cc2)CCC(=O)NC1=O` (configuration not stated) [Aminoglutethimide], the bioluminescence is 0.724.
The value for `Cc1n[nH]cc1-c1cc2[nH]c([C@@H]3CC4CCN3CC4)nc(=O)c2s1` [Simurosertib] was 1.6; that for `CN[C@@H]1C[C@H]2O[C@@](C)([C@@H]1OC)n1c3ccccc3c3c4c(c5c6ccccc6n2c5c31)C(=O)NC4` [Staurosporine] was 0.0178.
Turning to `CC(C)c1cccc(C(C)C)c1O` [Propofol], the bioluminescence was 1.34.
The value for `CCN(C)C(=O)Oc1cccc([C@H](C)N(C)C)c1` [Rivastigmine] was 1.31; that for `CCN(C)C(=O)Oc1cccc([C@H](C)N(C)C)c1.O=C(O)[C@H](O)[C@@H](O)C(=O)O` [Rivastigmine tartrate] was 2.08.
For `CCOC(=O)c1cncn1[C@H](C)c1ccccc1` [Etomidate], the bioluminescence came to 1.09.
The same measure for `CC[C@@H](C(N)=O)N1CCCC1=O` [Levetiracetam]: 0.803.
The same measure for `Cl.Cn1c(CCCC(=O)O)nc2cc(N(CCCl)CCCl)ccc21` [Bendamustine hydrochloride]: 0.772; for `NCC(CC(=O)O)c1ccc(Cl)cc1` (configuration not stated) [Baclofen]: 0.694; for `NCC1(CC(=O)O)CCCCC1` [Gabapentin]: 1.08.
In the case of `COc1cc2c(cc1OC)[C@@H]1CC(=O)[C@@H](CC(C)C)CN1CC2.COc1cc2c(cc1OC)[C@H]1CC(=O)[C@H](CC(C)C)CN1CC2` [Tetrabenazine], the bioluminescence came out at 0.657.
Consider `CN(C)C(=O)Oc1ccc[n+](C)c1.[Br-]` [Mestinon], for which the bioluminescence amounted to 0.942.
Regarding `O=C(O)CCCc1ccc(N(CCCl)CCCl)cc1` [Chloroambucil], the bioluminescence came out at 1.03.
`COc1ccc(C(CN(C)C)C2(O)CCCCC2)cc1.Cl` (configuration not stated) [Venlafaxine hydrochloride]: the bioluminescence is 0.615.
The value for `Cc1cccc([C@H](C)c2cnc[nH]2)c1C.Cl` [Dexmedetomidine HCl] was 0.872; that for `CC(C)C[C@H]1C(=O)N2CCC[C@H]2[C@]2(O)O[C@](NC(=O)[C@@H]3C[C@@H]4c5cccc6[nH]cc(c56)C[C@H]4N(C)C3)(C(C)C)C(=O)N12.CC(C)[C@@]1(NC(=O)[C@@H]2C[C@@H]3c4cccc5[nH]cc(c45)C[C@H]3N(C)C2)O[C@@]2(O)[C@@H]3CCCN3C(=O)[C@H](Cc3ccccc3)N2C1=O.CC(C)[C@H]1C(=O)N2CCC[C@H]2[C@]2(O)O[C@](NC(=O)[C@@H]3C[C@@H]4c5cccc6[nH]cc(c56)C[C@H]4N(C)C3)(C(C)C)C(=O)N12.CCC(C)[C@H]1C(=O)N2CCC[C@H]2[C@]2(O)O[C@](NC(=O)[C@@H]3C[C@@H]4c5cccc6[nH]cc(c56)C[C@H]4N(C)C3)(C(C)C)C(=O)N12.CS(=O)(=O)O` [Dihydroergotoxine mesylate] was 0.998.

These data come from the supplement of paper PMC10811239.
